RXFP1 antagonist = qHTS Assay for Antagonists of the Relaxin Receptor RXFP1; 350,000 tested, 0.59% active; activity change, negative = inhibition, % at 57.5 µM; HEK293-RXFP1, relaxin-stimulated cAMP HTRF, 30 min; stronger effect = lower value;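 active means activity change of -60% or lower, but not beyond a set lower limit; inconclusive means change between -60% and -40%, or beyond the set limit; inactive means change above -40%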; further: on the % scale 0 is the no-effect control and ±100 the full control effect
Target sequence (Q9HBX9 whole entry, looked up): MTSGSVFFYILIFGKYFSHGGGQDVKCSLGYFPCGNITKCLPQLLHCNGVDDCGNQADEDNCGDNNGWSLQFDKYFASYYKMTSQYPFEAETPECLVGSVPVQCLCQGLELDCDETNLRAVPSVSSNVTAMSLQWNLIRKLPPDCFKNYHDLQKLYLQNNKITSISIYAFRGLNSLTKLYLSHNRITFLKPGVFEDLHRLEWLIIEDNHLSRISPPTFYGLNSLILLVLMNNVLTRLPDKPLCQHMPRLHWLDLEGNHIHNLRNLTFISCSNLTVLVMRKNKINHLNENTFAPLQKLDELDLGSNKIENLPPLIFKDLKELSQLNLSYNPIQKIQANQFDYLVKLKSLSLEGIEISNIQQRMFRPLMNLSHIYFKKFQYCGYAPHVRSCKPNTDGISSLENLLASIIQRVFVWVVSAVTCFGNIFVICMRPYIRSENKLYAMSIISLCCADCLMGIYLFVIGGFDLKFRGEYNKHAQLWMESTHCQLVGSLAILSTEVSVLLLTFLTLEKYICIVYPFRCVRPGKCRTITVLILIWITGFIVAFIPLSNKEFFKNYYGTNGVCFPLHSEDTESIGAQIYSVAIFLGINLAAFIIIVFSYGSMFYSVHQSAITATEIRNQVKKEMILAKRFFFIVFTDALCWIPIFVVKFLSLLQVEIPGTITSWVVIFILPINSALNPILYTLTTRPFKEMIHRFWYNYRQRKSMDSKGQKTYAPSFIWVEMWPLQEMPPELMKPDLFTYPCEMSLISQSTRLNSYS
Glioma ERSR ind = qHTS for Inducers of the Endoplasmic Reticulum Stress Response (ERSR) in Human Glioma: qHTS; U87-MG GRP78 promoter luciferase reporter, 16 h; Potency, µM, for inactives: at the highest dose activation, usual class: activators; 420,000 tested, 0.02% active; AID 602332, 2012; further: potency means the concentration at half of the fitted maximal effect; series mostly up to about 76 µM; % of control where 0% means no effect; nearly all actives have a fitted effect of over 35% in size
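Stably transfected U87-MG human glioma cells carrying a GRP78-based luminescent sensor were seeded at 1000 cells/well, pin-dosed with compounds and incubated 16 h. Luciferase reagent was then added, and end-point luminescence was read after 10 min at room temperature.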
PTHR1 ag = qHTS for PTHR1 Agonists: Primary Screen. HEK293 GP2 PTHR1 cells, GloSensor cAMP luminescence, 1 h. Potency, µM (titrated, usually from 115 µM), inactives show top-dose activation, hits mostly activators. 410,000 tested, 0.075% active; further: potency means the concentration at half of the fitted maximal effect; nearly all actives have a fitted effect of over 55% in size
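HEK-293-derived GP2 cells expressing PTHR1 and a GloSensor cAMP reporter, 3,000/well, plated overnight, given luciferin plus IBMX (each 0.5 mM as added) for 1 h at 37 °C, then compound for 1 h at 37 °C. Luminescence was read after 15 min at room temperature.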
KCNH2 WT inh = qHTS for Inhibitors of KCHN2 3.1: Wildtype qHTS; AID 720551, 2013; 340,000 tested, 0.37% active; Voltage-gated inwardly rectifying potassium channel KCNH2 (Homo sapiens), Q12809; activity change, % at 1.84 µM; U2OS, BacMam KCNH2, thallium flux FluxOr; stronger effect = lower value;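 active means maximum activity change below -70%; inconclusive means maximum activity change between -70% and -50%; inactive means maximum activity change above -50%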; further: on the % scale 0 is the no-effect control and ±100 the full control effect
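U2OS cells were transduced with wild-type KCNH2 virus (2.03 x 10^8 / mL) for 4 h at room temperature, then cultured overnight at 37 C. Thallium flux was read with FluxOr dye. Rate constants were normalized to DMSO controls.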
RXFP1 ag = qHTS Assay for Agonists of the Relaxin Receptor RXFP1; Relaxin receptor 1 (Homo sapiens), Q9HBX9; Potency, µM (titrated, usually from 57.5 µM), without a hit: at the top dose activation, hits mostly activators; 370,000 tested, 0.3% active; HEK293T-RXFP1 cAMP TR-FRET, 30 min; response scale: percent of porcine relaxin response, buffer zero; further: potency means the concentration at half of the fitted maximal effect; on the % scale 0 is the no-effect control and ±100 the full control effect; nearly all actives have a fitted effect of over 60% in size
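HEK293 cells stably expressing RXFP1, treated 30 min at 37C with compounds plus PDE4 inhibitor Ro 20174; cAMP measured by HTRF TR-FRET. Normalized to buffer and 29 nM porcine relaxin; EC50 by Hill fit.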
KCNH2 3.1 inh = qHTS for Inhibitors of KCHN2 3.1: Mutant qHTS; activity change, % (tested at about 1.8 µM); U2OS KCNH2 3.1, thallium flux FluxOr; stronger effect = lower value; 340,000 tested, 0.95% active; Potassium voltage-gated channel subfamily H member 2, brain isoform KCNH2 3.1 (human);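 active means maximum activity change below -70%; inconclusive means maximum activity change from -70% to -50%; inactive means maximum activity change above -50%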;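 further: thallium influx rate constant from kinetic fluorescence after stimulation buffer; on the % scale 0 is the no-effect control and ±100 the full control effect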
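Virally transduced U2OS (3.1 isoform, 4 h infection in dark at RT) → overnight 37 C → FluxOr + Red40 in HBSS/HEPES, 45 min → stimulation buffer, 2 min kinetic read → rate constant vs DMSO controls.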
* hit, by the source's call; i = inactive; ? = inconclusive; nt = not tested or not shown; ! = repeats disagree; [ ] = remark or other dose. In the library only some 1.4% were active in any assay of this set; here they are far more common. Unless noted, the call rests on the fitted dose curve; in most records, active means well fitted curve in the direction sought with a large enough effect; inconclusive means small, poorly fitted or top-dose-only effect, or another doubt; inactive means no such curve, though single readings can be large; an effect the other way counts as inactive or inconclusive.

SMILES | RXFP1 antagonist | Glioma ERSR ind | PTHR1 ag | KCNH2 WT inh | RXFP1 ag | KCNH2 3.1 inh
CCOc1ccc(OCc2ccc(C(=O)N/N=C(\C)c3ccccn3)cc2)cc1 | 10.5 | 1.0% | -1.9% | -72.2* | 2.8% | -11.7
CN(C)CCC(=O)N1C/C(=C/c2ccccc2)C(=O)/C(=C\c2ccccc2)C1 | -113.5* | -14.3% | -94.5% | 47.1 | nt | -72.3*
COc1ccc(Oc2ncc3nc(-c4ccc(Cl)cc4)c(=O)n(C4CC4)c3n2)cc1 | nt | -2.0% | nt | nt | nt | nt
CCN(CC)c1ccc(S(=O)(=O)N2CCOCC2)cc1NC(=O)c1cc(=O)c2ccccc2o1 | -17.8 | -3.3% | i | 0.2 | 5.5% | -74.5*
O=C(c1cc(COc2c(F)cccc2F)on1)N1CCN(C2CCCCC2)C(=O)C1 | 10.9 | 0.4% | -10.5% | 9.6 | 0.8% | -4.2
O=C(COC(=O)c1cc(S(=O)(=O)N2CCOCC2)ccc1F)Nc1c(Cl)cccc1C(F)(F)F | -15.0 | -6.0% | i | 3.5 | 3.1% | 5.2
CC(=O)c1c(OCC(=O)O)ccc2c(C)cc(=O)oc12 | 2.5 | -7.0% | i | 2.4 | 2.3% | -117.0*
CC(=O)C1=C(c2ccc(Cl)c(Cl)c2)N(C(C)=O)n2cnnc2S1 | -83.3* | 1.9% | -2.2% | nt | 3.9% | nt
Cc1ccc(O)c(N=CC2=C(O)c3ccccc3C2=O)c1 | 17.8 | 31.6µM* | -13.6% | 3.2 | 28.2µM* | 15.5
C/C(=N\NC(=O)c1ccccc1OCc1ccc(F)cc1)c1ccccn1 | -13.0 | 19.9% | i | -23.6 | 0.1% | -14.4
Cc1cc(Br)c(NC(=O)C(C)Sc2nnnn2C)c(Br)c1 (stereo unspecified) | 5.2 | -4.7% | i | 10.0 | -0.7% | 7.5
O=C(NCc1ccco1)C1CCN(c2nc3ccccc3n2Cc2ccc(F)cc2)CC1 | nt | -2.1% | i | -151.6* | 0.0% | -104.1*
CS(=O)(=O)c1ccc2nc(NC(=O)c3ccc(Cl)cc3)sc2c1 | -0.1 | 1.3% | -34.2% | 5.6 | 6.6% | 10.1
COc1nc(OC)nc(N2CCC(C(=O)NCc3ccco3)CC2)n1 | 21.0 | -2.1% | -26.4%[57.5 µM] | -7.1 | 3.4% | -4.2
CCN(CC)S(=O)(=O)c1ccc2c(c1)N(CC(=O)NCc1ccccn1)C(=O)CO2 | 43.0 | -2.7% | i | -15.2 | 25.1µM* | 15.9
CCOC(=O)C1(C)CCN1C(=O)CSc1ccccc1 (stereo unspecified) | nt | 0.3% | -15.3% | nt | nt | nt
O=C(c1cc(COc2ccc(F)c(F)c2)on1)N1CCN(C2CCCCC2)C(=O)C1 | 11.0 | 5.6% | -20.3% | -6.4 | 1.1% | -125.4*
COc1c(C)cc(Br)cc1C(=O)Nc1ccccc1N1CCN(C(=O)c2ccccc2)CC1 | -2.8 | -3.7% | i | 2.1 | 0.5% | -3.7
COc1ccc(Cl)cc1C(=O)Nc1ccccc1N1CCN(C(=O)C(C)C)CC1 | -0.4 | 1.0% | 3.1% | -90.1* | 3.5% | -9.9
CCOC(=O)C1C(=O)N(O)CC1c1cccc(Oc2ccccc2)c1 (stereo unspecified) | -0.2 | 3.0% | -20.8% | -1.9 | -0.5% | -74.7*
O=C(c1ccc2c(c1)OCO2)C1CCCN(Cc2cc(F)ccc2-n2cccn2)C1 (stereo unspecified) | 8.0 | -6.4% | i | -14.6 | 4.3% | -72.0*
Cc1ccc(NC(=O)c2cc(S(=O)(=O)N(C)C)ccc2N2CCCC2)cc1F | -2.6 | 31.6µM* | i | 10.2 | -2.2% | -4.9
CC(C)(C)OC(=O)[C@H](Cc1ccccc1)NC(=O)c1nc[nH]c1C(=O)N[C@@H](Cc1ccccc1)C(=O)OC(C)(C)C | nt | -1.7% | -31.6% | -5.2 | -0.3% | -70.1*

Source: PubChem BioAssay
